PubChem BioAssay (NCI)
The panel holds about 83,000 compounds, 20% with a hit somewhere; the sample as a whole holds those more often.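 Testing used 96-well plates and a 48-hour single-concentration exposure. Example: -40 means 40% of the starting cells died.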 Activity calls are given as the source filed them. How the source made its calls: active means growth percent below 10; inactive means the rest.

System: HL-60(TB) leukemia
Test: NCI-60 one-dose screen, 48 h (100 = growth as untreated, 0 = no growth, -100 = all killed)
Settings: 10 µM unless noted

| Compound | growth |
| --- | --- |
| CN1CCN(c2ccc(-c3ccc4ncc(C#N)c(Nc5ccc(F)c(Cl)c5)c4c3)cc2)CC1 | 22.3% (inactive) |
| Cc1ccc(S(=O)(=O)N/N=C\c2cc(Cl)ccc2O)cc1 | 91.7% (inactive) |
| NC(=O)[C@@H]1Cc2ccccc2CN1C(=O)c1ccc2c(c1)Cc1ccccc1-2 | 72.2% (inactive) |
| Cc1c2c(cc[n+]1Cc1ccccc1)c1ccc(OCC3CCCCC3)cc1n2CC1CCCCC1 | -53.4% (active) |
| C=C(C)[C@@H]1CC[C@]2(C(=O)N3CCN(C)CC3)CC[C@]3(C)[C@H](CC[C@@H]4[C@@]5(C)C/C(=C/c6ccncc6)[C@H](O)C(C)(C)[C@@H]5CC[C@]43C)[C@@H]12 | -25.2% [100 µM] (active) |
| CCCCCCNC(=O)Oc1ccc(/C(=C(/CC)Cc2ccccc2)c2ccc(OCCN3CCCCC3)cc2)cc1 | 75.1% (inactive) |
| C[C@]1(O)CC(=O)[C@]2(O)C3=C(C=C[C@]2(O)C1)C(=O)c1c(O)cccc1C3=O | -43.8% (active) |
| CS(=O)(=O)Nc1cc(-c2ccc3ncc(C#N)c(Nc4ccc(F)c(Cl)c4)c3c2)cnc1Cl | 0.119% (active) |
| CCCCOc1nc2ccc(Cl)cc2cc1/C=C/C(=O)/C=C1/CC(c2cc3cc(Cl)ccc3nc2OCCCC)Nc2ccccc2N1 (configuration not stated) | 101% (inactive) |
| O=C(Nc1ccc2ncsc2c1)c1csc(Nc2ccc3[nH]ncc3c2)n1 | 9.68% (active) |
| Cc1cc(NCc2cc(Nc3ccnc4cc(Cl)ccc34)ccc2F)nc(Cl)n1 | 22.9% (inactive) |
| O=Nc1ccc(O)c(=O)cc1 | 4.36% (active) |
| CCOC(=O)/C=C/c1ccc([N+](=O)[O-])o1 | -4.64% (active) |
| O=C(/C=C/c1cn(-c2ccccc2)nc1-c1ccccc1)CCC(=O)NO | 98.3% (inactive) |
| O=c1c2c(=NCCN3CCCC3)cc3c(=O)n(CCCN4CCOCC4)c(=O)c4ccc(c(O)n1CCCN1CCOCC1)c2c4-3 | -34.7% (active) |
| O=C(Nc1ccc(OCc2nnc(-c3ccc(Cl)cc3)o2)c(F)c1)Nc1ccc(Cl)c(Cl)c1 | 95.5% (inactive) |
| N#CCCCCCCCCCCC#N | 98.7% (inactive) |
| COc1ccc(S(=O)(=O)Nc2c(/C=C\c3cc(OC)c(OC)c(OC)c3)ccc(OC)c2O)cc1 | -42.3% (active) |
| O=C(Nc1ccc(Cl)cc1)N1NC(c2ccc(Cl)cc2)C=C1c1ccccc1 (configuration not stated) | 80.3% (inactive) |

| Compound | growth |
| --- | --- |
| CC(=O)C(/C=N/C(N)=O)=C(/C)O | 104% (inactive) |
| CN1CCN(C(=O)[C@]23CCC(C)(C)C[C@H]2C2=CC[C@@H]4[C@@]5(C)C/C(=C/c6cccnc6)C(=O)C(C)(C)[C@@H]5CC[C@@]4(C)[C@]2(C)CC3)CC1 | -32.4% (active) |
| C[C@]12CC[C@@H]3c4ccc(O)cc4CC[C@H]3[C@@H]1C[C@H](O)C2 | 52% (inactive) |
| Clc1ccc(C2=NN(c3ccc(Cl)cc3)C(c3cccc(Nc4ccnc5cc(Cl)ccc45)c3)C2)cc1 (configuration not stated) | 102% (inactive) |
| O=C(N/N=C/c1ccccc1SSc1ccccc1/C=N/NC(=O)c1ccccc1)c1ccccc1 | 3.4% (active) |
| COc1ccc(C(=O)c2sc3nc(-c4ccccc4OC)ccc3c2N)cc1OC | 13.9% (inactive) |
| COc1ccc(C(=O)/C=C/c2c(C(F)(F)F)nc3sccn23)cc1OC | -35.6% (active) |
| CC1=CCC(OC(=O)C(C)(C)CC(O)(C(C)O)C(O)C2(C)C=CC(Cc3ccc(C(C)C)cc3)(C(C)C)CC2)(C(C)C)CC1 (configuration not stated) | 95.9% (inactive) |
| COc1cc(N=Nc2ccc(N)cc2)c(OC)cc1N=Nc1ccccc1.[Cl][Zn][Cl] | 73.5% (inactive) |
| COc1ccc2c(c1)-c1c(c3cc(OC)ccc3n(CCN(C)C)c1=O)C2=O | 18% (inactive) |
| C#Cc1cccc(Nc2nc(Cl)nc3cc(NC(=O)CCl)ccc23)c1 | -45.8% (active) |
| CC(C)Cc1ccc([C@H](C)C(=O)O)cc1 | 92.9% (inactive) |
| N=C(N)SCc1c2ccccc2c(CSC(=N)N)c2ccccc12 | 20.8% (inactive) |
| CCCCCCCCCCCC1=NCCCN1CCCC | 104% (inactive) |
| Cc1cn(-c2cc(NC(=O)c3cccc(C#Cc4cccc5[nH]nc(N)c45)c3)cc(C(F)(F)F)c2)cn1 | 12.5% (inactive) |
| CN(C)C1CCC(NC2=CC(=O)C=CC2=O)CC1 (configuration not stated) | 114% (inactive) |
| CCCCCCCCn1ccc2cc(NC(=O)CN3CCN(c4cc(C)nc(Cl)n4)CC3)ccc21 | 83.3% (inactive) |
| CC1(C)CC(=O)C2=C(C1)C(c1ccc(Cl)cc1)n1ncc(C#N)c1N2 (configuration not stated) | 97.9% (inactive) |
